# TSG101-PTAP inh: qHTS Assay for Iinhibitors of HIV-1 Budding by Blocking the Interaction of PTAP/TSG101; Fluorescence polarization, FITC-PTAP peptide / Tsg101 binding; Potency, µM (highest dose often 115 µM), for inactives: top-dose activity change, negative = inhibition, hits mostly inhibitors; 340,000 tested, under 10 active; AID 493005, 2010; active = well fitted inhibition curve with a large enough effect in the main read-out, with a control signal flat, not every such curve was filed as active; inconclusive = small, poorly fitted or top-dose-only effect, or effect the other way, or a change in a side signal; inactive = no such curve, though single readings can be large or run the other way; note: % of control where 0% means no effect
#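 Tsg101 binding domain (10 uM final) was mixed with compound and a FITC-labeled PTAP peptide (50 nM final) in HEPES pH 7.5 buffer with NaCl, Tween 20, EDTA and TCEP; fluorescence polarization was read after 20 min at r.t.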
# GALK inh: qHTS Assay for Inhibitors of Human Galactokinase (GALK); Purified GALK, Kinase-Glo residual ATP luminescence; Potency, µM (top dose mostly 57.5 µM), without a hit: at the top dose activity change, negative = inhibition, hits mostly inhibitors; 270,000 compounds, 0.007% hits; note: % is set by controls: 0 for no effect and ±100 for the full control effect
# Target sequence (P51570 whole entry, looked up): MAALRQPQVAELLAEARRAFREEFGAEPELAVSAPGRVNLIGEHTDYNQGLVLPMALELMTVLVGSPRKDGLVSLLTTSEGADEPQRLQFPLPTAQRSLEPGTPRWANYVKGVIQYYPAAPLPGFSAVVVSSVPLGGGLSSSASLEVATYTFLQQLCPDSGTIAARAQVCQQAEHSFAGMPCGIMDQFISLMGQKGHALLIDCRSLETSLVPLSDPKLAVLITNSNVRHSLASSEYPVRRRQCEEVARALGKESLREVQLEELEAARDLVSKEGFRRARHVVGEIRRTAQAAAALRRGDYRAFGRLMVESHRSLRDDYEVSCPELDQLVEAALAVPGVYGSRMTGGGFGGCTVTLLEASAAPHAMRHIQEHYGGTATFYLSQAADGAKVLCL
#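 5 nM enzyme, 35 uM ATP, 100 uM galactose, 20 mM HEPES pH8.0, 5 mM MgCl2; 1 h RT; residual ATP by Kinase-Glo Plus luminescence, qHTS format.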
# Integrin act MD: qHTS for Activators of Integrin-Mediated Alleviation for Muscular Dystrophy; alpha7betagal myoblasts, beta-gal FDG fluorescence, 48 h; 350,000 compounds, 0.064% hits; AID 624291, 2012; Potency, µM (doses to about 38.3 µM), for the others: top-dose activation, most hits filed as activators;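 note: 100% = response of the positive control SU9516; nearly all actives have a fitted effect of over 60% in size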
#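 alpha7betagal+/- myoblasts (passage 13, 250/well) treated 48 h at 37C with compounds at 1:260 dilution of DMSO stock. Lysed, then beta-galactosidase activity read as FDG fluorescence (ex 480/em 540) after 30 min, with pre-read for autofluorescence.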
# S-ASM inh: Inhibitors of Secretory Acid Sphingomyelinase (S-ASM): qHTS | Sphingomyelin phosphodiesterase (Homo sapiens), P17405 | placental ASM, HMU-PC fluorogenic substrate, 60 min | Potency, µM (highest dose often 57.5 µM), for the others: at the highest dose activity change, negative = inhibition, actives largely listed as inhibitors | 340,000 compounds, 0.006% hits
#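 Steps: dispense placental human ASM, pin compound, wait 10 min at room temperature, add HMU-PC0 substrate at 9 uM final, incubate 60 min at 37 °C, add stop solution raising pH to 10, read fluorescence.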
# A-T KAP1 phos: qHTS Assay for Identifying a Potential Treatment of Ataxia-Telangiectasia. Potency, µM (titrated, usually from 57.5 µM), for inactives: top-dose activation, actives largely listed as activators. AID 485349, 2010. F2112 A-T fibroblasts, KAP-1 phosphorylation AlphaLISA; neocarzinostatin DNA damage 30 min before lysis. 320,000 compounds, 0.19% hits; note: % of control where 0% means no effect; nearly all actives have a fitted effect of over 45% in size
#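 ATM-like activity read as KAP-1 phosphorylation via AlphaLISA donor/acceptor antibody pairs after lysis and 6 hr at 25C. Cells were ATM-null patient fibroblasts (F2112, hTERT), dosed 60 min, then exposed to the DSB inducer NCS for 30 min.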
# Mito fusion act: qHTS Assay for Small Molecule Inhibitors of Mitochondrial Division or Activators of Mitochondrial Fusion; Potency, µM (doses to about 46.1 µM), without a hit: top-dose growth rescue (activation), hits mostly activators; 320,000 compounds, 0.23% hits; S. cerevisiae fusion-defective mutant growth rescue, CellTiterGlo 48 h; AID 485298, 2010; note: % of control where 0% means no effect; nearly all actives have a fitted effect of over 45% in size
#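 Temperature-sensitive fusion-defective S. cerevisiae (e.g. fzo1-1, mgm1-5) were grown with compound in YPEG medium (3% ethanol, 3% glycerol) for 48 hours at 37C. Growth rescue was measured as viability by CellTiterGlo luminescence after 10 minutes at ambient.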
# * marks the source's active call; other numbers are inactive results; i = inactive; ? = inconclusive; / = no result shown; ! = not confirmed by another sample. An excerpt weighted towards active compounds, which were near 0.46% of everything screened. Unless noted, calls come from the whole dose curve; as a rule, active = well fitted curve in the direction sought with a large enough effect; inconclusive = small, poorly fitted or top-dose-only effect, or another doubt; inactive = no such curve, though single readings can be large; an effect the other way counts as inactive or inconclusive. Potency is the fitted concentration of half-maximal effect.
SMILES,TSG101-PTAP inh,GALK inh,Integrin act MD,S-ASM inh,A-T KAP1 phos,Mito fusion act
CC(C)(CO)NCc1ccccc1OCC(=O)Nc1ccccc1,1%,0%,-4%,2%,-12%,-2%
O=[N+]([O-])c1ccc(Cl)cc1N/N=C/c1ccncc1,-4%,-5%,5.6µM*,-11%,5%,-2%
COc1cc(O)c2c(c1)OC(c1ccc(O)cc1)CC2=O (stereo not drawn),-2%,-3%,-43%,-10%,40µM*,-17%
O=Cc1ccc(C(=O)OCC(=O)N2CCCC2)cc1,2%,4%,2.5µM*,1%,0%,0%
CC(=O)N1c2ccc(S(=O)(=O)NCCC(=O)N3CCCC(C)C3)cc2CC1C (stereo not drawn),-2%,9%,-27%,0%,-9%,11µM*
O=C(NCC1CCCO1)C(c1cccs1)N(Cc1cccs1)C(=O)Cn1nnc(-c2cccs2)n1 (stereo not drawn),-2%,-3%,-21%,-3%,-7%,-1%
CCN(CC)CCOC(=O)c1ccc(NC(=O)c2cc3cccc(OC)c3oc2=O)cc1,/,/,/,/,/,9%
O=C(N/N=C/C1CC2C=CC1C2)c1ccccc1O (stereo not drawn),0%,5%,-7%,-3%,32µM*,1%
CN(CC(=O)NCCc1ccccc1)S(=O)(=O)c1ccc(Br)s1,-2%,0%,?,2%,6%,3%
O=C(O)c1ccc2c(c1)C1C=CCC1C(c1cc3c(cc1Br)OCO3)N2 (stereo not drawn),-10%,-5%,24%,-11%,2%,11µM*
O=C(c1ccc(Cl)cc1)c1oc2ccccc2c1CS(=O)c1ccc(Cl)cc1 (stereo not drawn),-2%,4%,16%,-16%,-3%,5%
Cc1ccc(C(=O)Nc2ccc(S(=O)(=O)O)c3cc(S(=O)(=O)O)cc(S(=O)(=O)O)c23)cc1NC(=O)c1cccc(NC(=O)Nc2cccc(C(=O)Nc3cc(C(=O)Nc4ccc(S(=O)(=O)O)c5cc(S(=O)(=O)O)cc(S(=O)(=O)O)c45)ccc3C)c2)c1,/,/,/,/,/,16µM*
Cc1cc(C)c(S(=O)(=O)N2CCCC(C(=O)NCc3ccncc3)C2)c(C)c1 (stereo not drawn),-3%,1%,1%,3%,12%,0%
Cn1cc(S(=O)(=O)N2CCOCC2)cc1C(=O)Nc1cccc(Cl)c1,-3%,/,-7%,-5%,6%,0%
CC(C)=CCN1CCN(Cc2nc(-c3ccc(F)cc3)cs2)CC1CCO (stereo not drawn),-6%,-2%,14%,6%,1%,-6%
O=C(Nc1nc(COc2ccccc2)cs1)c1ccccc1F,0%,1%,?,-5%,0%,16µM*
Cc1ccc(C(=O)Nc2sc3c(c2C(=O)O)CCCCC3)o1,0%,5%,15%,5%,10µM*,?
O=C(O)CCC(=O)NN1C(=O)c2ccccc2NC1c1ccco1 (stereo not drawn),-4%,1%,-7%,108%,0.79µM*,1%
CCN=C1S/C(=C\c2cc(OCC)c(O)cc2Br)C(=O)N1CC,-2%,/,-24%,-5%,3%,7.1µM*
S=c1[nH]nc(Cn2nnc3ccccc32)n1-c1ccc(Cl)cc1,-4%,1%,0%,-1%,4%,8%
CC(C)C[C@H](NC(=O)C1(c2ccccc2)CCN(C(=O)[C@H]2CSCN2C(=O)OC(C)(C)C)CC1)C(=O)O,-9%,/,17%,7%,-1%,-16%
CCCn1nc(NC(=O)c2ccco2)c2cc3cc(C)ccc3nc21,-5%,0%,0%,425%,22µM*,2%
CCN(C(=O)c1cc2c(=O)n3cccc(C)c3nc2n1CCCOC)C1CCCCC1,-4%,1%,15%,i,35µM*,4%
CCn1cc(S(=O)(=O)N2CCN(c3ccc(Cl)cc3)CC2)cn1,-7%,-2%,24%,0%,3%,1%
COc1cccc(-c2nc(N3CCCCC3C)c3ccccc3n2)c1O (stereo not drawn),-2%,3%,-17%,?,4%,13µM*

# Source: PubChem (National Center for Advancing Translational Sciences (NCATS))
